Assay results published in publication PMC7862700, “An all-to-all approach to the identification of sequence-specific readers for epigenetic DNA modifications on cytosine”.

Assays:
Assay in all cases: DAPPL (digital affinity profiling via proximity ligation, sequencing); 10 mM Tris-HCl pH 7.5, 50 mM NaCl, 1 mM DTT, 4% glycerol, room temperature, 30 min; GST-TFs on glutathione beads, 16-mer random dsDNA library, 0.1% formaldehyde crosslink after washing; high values mean tight binding
FLI1 = target: T1, FLI1 (Homo sapiens, UniProt Q01543 1-452); conditions: protein: recombinant; tags: N-terminal GST; dsDNA, one strand shown
T1 sequence: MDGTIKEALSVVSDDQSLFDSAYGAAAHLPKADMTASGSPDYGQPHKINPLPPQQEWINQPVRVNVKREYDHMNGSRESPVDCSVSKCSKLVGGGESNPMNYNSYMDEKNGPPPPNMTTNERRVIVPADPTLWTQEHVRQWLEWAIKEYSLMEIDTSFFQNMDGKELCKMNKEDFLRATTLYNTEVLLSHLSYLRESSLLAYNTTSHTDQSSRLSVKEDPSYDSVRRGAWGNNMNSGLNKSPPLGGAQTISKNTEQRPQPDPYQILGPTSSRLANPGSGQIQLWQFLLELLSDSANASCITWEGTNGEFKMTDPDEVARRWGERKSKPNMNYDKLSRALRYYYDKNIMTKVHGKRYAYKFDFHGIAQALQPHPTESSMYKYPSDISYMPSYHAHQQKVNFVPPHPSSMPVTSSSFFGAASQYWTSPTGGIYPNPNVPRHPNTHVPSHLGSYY
Procedure, shortened: (§1)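 Human transcription factors were made in yeast as GST fusions, captured on glutathione beads and barcoded with DNA. With a tag-only sample included, the pool was incubated with 200 nmole of a random double-stranded 16-mer DNA library in Tris/NaCl/DTT/glycerol buffer at room temperature for 30 min, then crosslinked with 0.1% formaldehyde after washing, ligated by proximity, amplified and sequenced. For binding signal, each hexamer's read frequency for a factor is divided by its frequency for the tag-only sample.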

ELK1 = target: T2, ELK1 (Homo sapiens, UniProt P19419 1-428); conditions: protein: recombinant; tags: N-terminal GST; dsDNA, one strand shown
T2 sequence: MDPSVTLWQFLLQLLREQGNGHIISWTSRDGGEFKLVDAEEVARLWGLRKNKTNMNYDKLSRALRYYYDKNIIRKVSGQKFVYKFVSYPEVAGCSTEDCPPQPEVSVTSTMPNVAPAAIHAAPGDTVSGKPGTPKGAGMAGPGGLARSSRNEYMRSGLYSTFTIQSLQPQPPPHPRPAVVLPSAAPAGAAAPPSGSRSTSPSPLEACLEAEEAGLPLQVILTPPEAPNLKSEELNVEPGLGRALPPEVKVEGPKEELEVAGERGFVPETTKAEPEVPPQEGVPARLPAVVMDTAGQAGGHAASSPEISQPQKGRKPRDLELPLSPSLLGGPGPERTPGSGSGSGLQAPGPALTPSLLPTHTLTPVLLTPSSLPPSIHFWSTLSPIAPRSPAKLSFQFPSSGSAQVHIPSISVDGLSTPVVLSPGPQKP
Procedure, shortened: as §1

GABPA = target: T3, GABPA (Homo sapiens, UniProt Q06546 1-454); conditions: protein: recombinant; tags: N-terminal GST; dsDNA, one strand shown
T3 sequence: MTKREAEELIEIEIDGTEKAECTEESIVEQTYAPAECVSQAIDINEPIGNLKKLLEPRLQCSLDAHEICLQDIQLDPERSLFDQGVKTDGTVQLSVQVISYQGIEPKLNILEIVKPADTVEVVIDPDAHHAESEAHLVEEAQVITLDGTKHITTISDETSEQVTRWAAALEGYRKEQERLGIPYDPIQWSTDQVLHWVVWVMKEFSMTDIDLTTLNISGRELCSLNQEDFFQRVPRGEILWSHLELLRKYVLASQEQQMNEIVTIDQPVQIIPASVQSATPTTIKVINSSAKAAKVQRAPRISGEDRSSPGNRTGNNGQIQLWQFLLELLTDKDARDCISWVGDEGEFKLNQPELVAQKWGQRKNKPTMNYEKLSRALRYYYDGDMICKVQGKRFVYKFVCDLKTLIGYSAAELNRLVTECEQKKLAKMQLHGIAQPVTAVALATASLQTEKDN
Procedure, shortened: as §1

ERG = target: T4, ERG (Homo sapiens, UniProt P11308 1-479); conditions: protein: recombinant; tags: N-terminal GST; dsDNA, one strand shown
T4 sequence: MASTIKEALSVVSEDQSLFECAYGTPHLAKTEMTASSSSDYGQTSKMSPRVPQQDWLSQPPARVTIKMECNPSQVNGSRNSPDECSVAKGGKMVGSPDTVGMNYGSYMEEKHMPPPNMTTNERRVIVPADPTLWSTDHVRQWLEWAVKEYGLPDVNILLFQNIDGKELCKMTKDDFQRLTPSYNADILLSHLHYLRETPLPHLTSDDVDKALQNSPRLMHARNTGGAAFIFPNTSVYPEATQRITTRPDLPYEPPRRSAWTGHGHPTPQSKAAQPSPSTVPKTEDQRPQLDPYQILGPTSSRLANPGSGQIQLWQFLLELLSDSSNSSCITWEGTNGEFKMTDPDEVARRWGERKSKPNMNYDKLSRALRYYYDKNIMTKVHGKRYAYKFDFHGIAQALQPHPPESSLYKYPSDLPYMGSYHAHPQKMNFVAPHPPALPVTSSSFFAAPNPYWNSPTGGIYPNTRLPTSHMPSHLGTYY
Procedure, shortened: as §1

ELF1 = ELF1 (Homo sapiens, UniProt P32519 1-619); conditions: protein: recombinant; tags: N-terminal GST; dsDNA, one strand shown
ELF1, sequence (P32519 whole entry): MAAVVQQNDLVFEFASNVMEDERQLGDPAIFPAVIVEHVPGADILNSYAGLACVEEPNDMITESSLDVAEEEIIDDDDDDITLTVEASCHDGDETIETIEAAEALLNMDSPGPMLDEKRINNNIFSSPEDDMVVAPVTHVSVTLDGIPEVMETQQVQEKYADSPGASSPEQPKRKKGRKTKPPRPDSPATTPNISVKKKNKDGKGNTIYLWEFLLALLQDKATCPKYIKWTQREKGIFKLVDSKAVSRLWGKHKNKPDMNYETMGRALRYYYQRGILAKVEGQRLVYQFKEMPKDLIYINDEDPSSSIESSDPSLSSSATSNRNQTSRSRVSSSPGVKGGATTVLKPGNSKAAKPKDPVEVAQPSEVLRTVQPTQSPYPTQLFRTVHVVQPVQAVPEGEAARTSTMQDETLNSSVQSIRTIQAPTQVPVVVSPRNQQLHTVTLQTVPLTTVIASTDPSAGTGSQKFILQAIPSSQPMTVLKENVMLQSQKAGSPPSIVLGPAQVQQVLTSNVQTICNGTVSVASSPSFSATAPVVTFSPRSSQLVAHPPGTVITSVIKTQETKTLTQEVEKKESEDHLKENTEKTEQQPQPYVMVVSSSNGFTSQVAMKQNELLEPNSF
Procedure, shortened: as §1

EHF = target: T5, EHF (Homo sapiens, UniProt Q9NZC4 1-300); conditions: protein: recombinant; tags: N-terminal GST; dsDNA, one strand shown
T5 sequence: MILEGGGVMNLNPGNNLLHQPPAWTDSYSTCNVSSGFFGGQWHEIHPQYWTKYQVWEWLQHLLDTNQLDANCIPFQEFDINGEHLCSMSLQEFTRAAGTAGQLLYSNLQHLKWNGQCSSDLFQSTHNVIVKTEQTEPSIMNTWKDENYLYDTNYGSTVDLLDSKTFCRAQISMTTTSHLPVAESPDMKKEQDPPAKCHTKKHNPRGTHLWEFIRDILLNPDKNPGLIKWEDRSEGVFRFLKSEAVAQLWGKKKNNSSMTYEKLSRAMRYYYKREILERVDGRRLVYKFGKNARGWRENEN
Procedure, shortened: as §1

SPI1 = SPI1 (Homo sapiens, UniProt P17947 1-270); conditions: protein: recombinant; tags: N-terminal GST; dsDNA, one strand shown
Procedure, shortened: as §1

SPIB = SPIB (Homo sapiens, UniProt Q01892 1-262); conditions: protein: recombinant; tags: N-terminal GST; dsDNA, one strand shown
SPIB, sequence (Q01892 whole entry): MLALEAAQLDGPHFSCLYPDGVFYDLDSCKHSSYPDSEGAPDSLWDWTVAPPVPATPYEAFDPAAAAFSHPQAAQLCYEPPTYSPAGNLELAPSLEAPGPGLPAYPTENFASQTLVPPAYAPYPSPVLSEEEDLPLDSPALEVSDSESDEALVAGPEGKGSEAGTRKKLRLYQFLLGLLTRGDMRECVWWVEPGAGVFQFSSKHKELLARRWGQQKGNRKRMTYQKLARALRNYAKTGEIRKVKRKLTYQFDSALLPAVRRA
Procedure, shortened: as §1

ELK3 = target: T6, ELK3 (Homo sapiens, UniProt P41970 1-407); conditions: protein: recombinant; tags: N-terminal GST; dsDNA, one strand shown
T6 sequence: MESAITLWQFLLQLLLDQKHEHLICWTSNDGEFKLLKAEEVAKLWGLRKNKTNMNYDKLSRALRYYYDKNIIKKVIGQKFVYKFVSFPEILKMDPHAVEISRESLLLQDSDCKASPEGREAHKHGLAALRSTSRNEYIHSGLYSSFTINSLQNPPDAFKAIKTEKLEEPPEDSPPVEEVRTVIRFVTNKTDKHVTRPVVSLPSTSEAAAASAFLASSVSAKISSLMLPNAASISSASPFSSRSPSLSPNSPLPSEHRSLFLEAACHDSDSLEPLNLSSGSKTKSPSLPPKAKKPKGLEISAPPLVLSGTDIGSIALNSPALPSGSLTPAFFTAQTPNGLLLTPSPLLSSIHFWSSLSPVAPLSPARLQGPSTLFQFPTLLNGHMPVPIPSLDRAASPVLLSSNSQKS
Procedure, shortened: as §1

FEV = target: T7, FEV (Homo sapiens, UniProt Q99581 1-238); conditions: protein: recombinant; tags: N-terminal GST; dsDNA, one strand shown
T7 sequence: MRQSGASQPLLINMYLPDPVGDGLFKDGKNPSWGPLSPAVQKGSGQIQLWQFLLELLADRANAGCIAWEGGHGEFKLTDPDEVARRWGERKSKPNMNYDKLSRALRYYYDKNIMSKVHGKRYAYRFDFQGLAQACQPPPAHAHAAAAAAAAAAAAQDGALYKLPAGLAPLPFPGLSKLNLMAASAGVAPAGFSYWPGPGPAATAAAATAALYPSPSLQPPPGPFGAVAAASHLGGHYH
Procedure, shortened: as §1

ETV5 = ETV5 (Homo sapiens, UniProt P41161 1-510); conditions: protein: recombinant; tags: N-terminal GST; dsDNA, one strand shown
ETV5, sequence (P41161 whole entry): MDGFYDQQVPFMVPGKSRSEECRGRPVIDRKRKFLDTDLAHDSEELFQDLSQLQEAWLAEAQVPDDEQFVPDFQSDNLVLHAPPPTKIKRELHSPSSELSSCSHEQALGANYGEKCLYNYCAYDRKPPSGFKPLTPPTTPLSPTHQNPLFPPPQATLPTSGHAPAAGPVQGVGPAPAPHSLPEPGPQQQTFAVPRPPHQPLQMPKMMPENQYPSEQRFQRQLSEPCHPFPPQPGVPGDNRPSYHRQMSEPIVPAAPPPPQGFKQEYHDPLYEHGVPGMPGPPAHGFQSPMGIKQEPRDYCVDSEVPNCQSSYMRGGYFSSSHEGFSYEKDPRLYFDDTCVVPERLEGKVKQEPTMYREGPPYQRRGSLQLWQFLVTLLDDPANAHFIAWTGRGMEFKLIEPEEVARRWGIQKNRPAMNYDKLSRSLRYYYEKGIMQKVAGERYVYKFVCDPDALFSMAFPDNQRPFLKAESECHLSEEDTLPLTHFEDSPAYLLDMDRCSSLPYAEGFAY
Procedure, shortened: as §1

HSF1 = HSF1 (Homo sapiens, UniProt Q00613 1-529); conditions: protein: recombinant; tags: N-terminal GST; chain copies: 3; dsDNA, one strand shown
HSF1, sequence (Q00613 whole entry): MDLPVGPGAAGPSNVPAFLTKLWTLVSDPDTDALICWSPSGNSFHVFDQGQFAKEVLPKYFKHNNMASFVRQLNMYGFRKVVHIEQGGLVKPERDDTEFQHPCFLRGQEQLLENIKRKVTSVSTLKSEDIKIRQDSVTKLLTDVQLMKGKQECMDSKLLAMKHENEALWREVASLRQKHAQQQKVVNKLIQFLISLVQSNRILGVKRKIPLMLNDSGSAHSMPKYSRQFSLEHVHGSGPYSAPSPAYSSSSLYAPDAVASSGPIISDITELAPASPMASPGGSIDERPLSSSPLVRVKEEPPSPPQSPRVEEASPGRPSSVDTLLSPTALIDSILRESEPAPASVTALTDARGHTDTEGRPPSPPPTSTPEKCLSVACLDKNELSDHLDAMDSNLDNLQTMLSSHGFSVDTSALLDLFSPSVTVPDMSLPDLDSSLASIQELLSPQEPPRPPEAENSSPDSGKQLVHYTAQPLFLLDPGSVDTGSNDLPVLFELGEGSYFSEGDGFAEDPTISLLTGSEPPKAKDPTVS
Procedure, shortened: as §1

SPIC = target: T8, SPIC (Homo sapiens, UniProt Q8N5J4 1-248); conditions: protein: recombinant; tags: N-terminal GST; dsDNA, one strand shown
T8 sequence: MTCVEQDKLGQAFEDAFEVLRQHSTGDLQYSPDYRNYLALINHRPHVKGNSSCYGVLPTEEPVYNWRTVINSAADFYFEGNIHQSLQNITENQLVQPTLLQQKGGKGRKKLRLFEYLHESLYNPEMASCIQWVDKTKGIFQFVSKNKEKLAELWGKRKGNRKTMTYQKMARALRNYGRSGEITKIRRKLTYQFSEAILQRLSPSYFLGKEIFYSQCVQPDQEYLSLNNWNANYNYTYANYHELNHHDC
Procedure, shortened: as §1

ELF4 = ELF4 (Homo sapiens, UniProt Q99607 1-663); conditions: protein: recombinant; tags: N-terminal GST; dsDNA, one strand shown
ELF4, sequence (Q99607 whole entry): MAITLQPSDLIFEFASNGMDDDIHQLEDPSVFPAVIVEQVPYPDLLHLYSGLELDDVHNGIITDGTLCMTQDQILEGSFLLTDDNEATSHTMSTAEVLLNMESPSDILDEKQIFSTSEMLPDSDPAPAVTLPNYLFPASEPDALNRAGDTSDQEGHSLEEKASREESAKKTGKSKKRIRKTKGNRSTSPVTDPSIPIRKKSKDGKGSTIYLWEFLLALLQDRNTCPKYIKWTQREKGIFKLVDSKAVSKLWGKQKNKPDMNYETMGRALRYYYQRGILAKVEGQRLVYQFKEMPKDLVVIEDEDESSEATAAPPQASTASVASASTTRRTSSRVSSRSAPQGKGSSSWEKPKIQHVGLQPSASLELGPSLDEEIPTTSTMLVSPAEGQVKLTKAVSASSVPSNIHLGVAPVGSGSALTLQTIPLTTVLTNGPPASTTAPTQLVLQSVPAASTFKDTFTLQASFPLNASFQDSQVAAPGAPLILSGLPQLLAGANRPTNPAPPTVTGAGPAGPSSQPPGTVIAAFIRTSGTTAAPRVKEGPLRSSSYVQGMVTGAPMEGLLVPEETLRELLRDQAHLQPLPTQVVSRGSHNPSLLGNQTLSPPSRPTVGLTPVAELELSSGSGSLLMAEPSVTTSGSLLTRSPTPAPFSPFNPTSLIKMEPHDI
Procedure, shortened: as §1

ELK4 = target: T9, ELK4 (Homo sapiens, UniProt P28324-2 1-405); conditions: protein: recombinant; tags: N-terminal GST; dsDNA, one strand shown
T9 sequence: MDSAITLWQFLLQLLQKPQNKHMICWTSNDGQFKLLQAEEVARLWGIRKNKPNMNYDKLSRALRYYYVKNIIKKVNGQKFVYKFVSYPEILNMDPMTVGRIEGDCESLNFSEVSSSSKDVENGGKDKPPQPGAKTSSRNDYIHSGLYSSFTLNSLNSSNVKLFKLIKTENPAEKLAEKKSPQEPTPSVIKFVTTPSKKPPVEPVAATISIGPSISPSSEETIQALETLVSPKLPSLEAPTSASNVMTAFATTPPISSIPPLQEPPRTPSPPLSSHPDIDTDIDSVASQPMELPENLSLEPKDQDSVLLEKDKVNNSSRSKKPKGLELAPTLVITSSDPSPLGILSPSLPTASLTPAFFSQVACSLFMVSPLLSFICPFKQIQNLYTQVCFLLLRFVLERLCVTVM
Procedure, shortened: as §1

ETV2 = target: T10, ETV2 (Homo sapiens, UniProt O00321 1-342); conditions: protein: recombinant; tags: N-terminal GST; dsDNA, one strand shown
T10 sequence: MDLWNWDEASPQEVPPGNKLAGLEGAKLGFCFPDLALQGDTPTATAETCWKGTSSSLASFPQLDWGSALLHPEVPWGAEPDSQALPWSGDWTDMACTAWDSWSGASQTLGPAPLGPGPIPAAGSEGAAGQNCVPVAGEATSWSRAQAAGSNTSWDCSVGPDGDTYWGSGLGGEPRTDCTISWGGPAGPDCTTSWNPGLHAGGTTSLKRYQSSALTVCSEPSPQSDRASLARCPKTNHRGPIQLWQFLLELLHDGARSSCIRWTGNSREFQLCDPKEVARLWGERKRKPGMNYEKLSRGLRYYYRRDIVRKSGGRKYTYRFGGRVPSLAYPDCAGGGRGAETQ
Procedure, shortened: as §1

ELF3 = target: T11, ELF3 (Homo sapiens, UniProt P78545 1-371); conditions: protein: recombinant; tags: N-terminal GST; dsDNA, one strand shown
T11 sequence: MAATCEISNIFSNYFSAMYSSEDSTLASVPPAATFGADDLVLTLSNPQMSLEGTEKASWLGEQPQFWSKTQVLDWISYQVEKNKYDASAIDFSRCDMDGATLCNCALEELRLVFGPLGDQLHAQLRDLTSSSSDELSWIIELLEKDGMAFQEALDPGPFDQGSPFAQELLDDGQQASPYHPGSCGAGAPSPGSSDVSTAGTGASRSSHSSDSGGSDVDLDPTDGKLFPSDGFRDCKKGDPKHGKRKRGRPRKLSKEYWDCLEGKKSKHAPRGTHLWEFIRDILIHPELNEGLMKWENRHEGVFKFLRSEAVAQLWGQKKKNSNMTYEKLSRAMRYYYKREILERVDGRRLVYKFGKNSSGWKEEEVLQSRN
Procedure, shortened: as §1

CRX = CRX (Homo sapiens, UniProt O43186 1-299); conditions: protein: recombinant; tags: N-terminal GST; dsDNA, one strand shown
CRX, sequence (O43186 whole entry): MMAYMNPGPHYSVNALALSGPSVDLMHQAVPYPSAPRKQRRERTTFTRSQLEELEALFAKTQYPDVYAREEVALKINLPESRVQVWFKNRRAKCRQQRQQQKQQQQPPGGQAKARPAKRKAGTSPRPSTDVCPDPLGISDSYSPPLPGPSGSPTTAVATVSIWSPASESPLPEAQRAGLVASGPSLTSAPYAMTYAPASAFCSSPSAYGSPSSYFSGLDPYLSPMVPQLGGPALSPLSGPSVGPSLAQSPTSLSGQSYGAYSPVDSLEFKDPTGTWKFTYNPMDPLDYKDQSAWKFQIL
Procedure, shortened: as §1

ETV1 = ETV1 (Homo sapiens, UniProt P50549 1-477); conditions: protein: recombinant; tags: N-terminal GST; dsDNA, one strand shown
ETV1, sequence (P50549 whole entry): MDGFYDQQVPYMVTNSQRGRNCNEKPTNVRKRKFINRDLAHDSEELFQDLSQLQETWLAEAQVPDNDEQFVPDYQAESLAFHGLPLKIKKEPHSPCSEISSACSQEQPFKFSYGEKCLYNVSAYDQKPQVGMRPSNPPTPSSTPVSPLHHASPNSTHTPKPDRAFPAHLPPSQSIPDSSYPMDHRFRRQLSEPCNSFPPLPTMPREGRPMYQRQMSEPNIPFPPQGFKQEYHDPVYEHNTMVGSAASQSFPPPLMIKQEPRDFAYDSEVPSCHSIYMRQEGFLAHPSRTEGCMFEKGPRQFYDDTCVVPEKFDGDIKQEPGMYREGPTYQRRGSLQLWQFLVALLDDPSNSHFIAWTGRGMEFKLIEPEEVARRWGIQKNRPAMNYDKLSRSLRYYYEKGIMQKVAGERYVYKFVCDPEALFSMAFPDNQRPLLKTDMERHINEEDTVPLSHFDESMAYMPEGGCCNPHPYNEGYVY
Procedure, shortened: as §1

## TTTACC
FLI1
  binding signal: 1.28 fold enrichment (6-mer frequency, TF over GST control)
ELK1
  binding signal: 1.2 fold enrichment (6-mer frequency, TF over GST control)
GABPA
  binding signal: 1.24 fold enrichment (6-mer frequency, TF over GST control)
ERG
  binding signal: 1.18 fold enrichment (6-mer frequency, TF over GST control)
ELF1
  binding signal: 1.23 fold enrichment (6-mer frequency, TF over GST control)
EHF
  binding signal: 1.31 fold enrichment (6-mer frequency, TF over GST control)
SPI1
  binding signal: 1.17 fold enrichment (6-mer frequency, TF over GST control)
SPIB
  binding signal: 1.21 fold enrichment (6-mer frequency, TF over GST control)
ELK3
  binding signal: 1.37 fold enrichment (6-mer frequency, TF over GST control)
FEV
  binding signal: 1.32 fold enrichment (6-mer frequency, TF over GST control)
ETV5
  binding signal: 1.29 fold enrichment (6-mer frequency, TF over GST control)
HSF1
  binding signal: 1.25 fold enrichment (6-mer frequency, TF over GST control)
SPIC
  binding signal: 1.17 fold enrichment (6-mer frequency, TF over GST control)
ELF4
  binding signal: 1.24 fold enrichment (6-mer frequency, TF over GST control)
ELK4
  binding signal: 1.41 fold enrichment (6-mer frequency, TF over GST control)
ETV2
  binding signal: 1.3 fold enrichment (6-mer frequency, TF over GST control)
ELF3
  binding signal: 1.2 fold enrichment (6-mer frequency, TF over GST control)
CRX
  binding signal: 1.48 fold enrichment (6-mer frequency, TF over GST control)
ETV1
  binding signal: 1.16 fold enrichment (6-mer frequency, TF over GST control)
